Consider 20 compounds from ChEMBL document CHEMBL5606460, “ASAP - DENV-2 NS2B-NS3 protease fluorescence single point” (2024).

This assay addresses Genome polyprotein (dengue virus type 2) (UniProt P29990).
The mark [1] stands for this setting: Thailand/16681/1984, Concentration 25.0 uM, Number of replicates 1.0.

Screen size: about 2,000 compounds; about 110 (5.5%) showed an effect of 50% or more. This is one part of a sample in which strong results are shown more often than they occur.

On to `O=c1c(N2CC[C@H](CO)C2)nccn1C1CC1`, for which the inhibition (commonly the change of the read-out against control, counted positive when it falls) is, setting by setting: (Thailand/16681/1984, Concentration 49.5 uM, Number of replicates 2.0, Standard deviation 2.4482264734756005 %) 8.46%; (Thailand/16681/1984, Concentration 99.01 uM, Number of replicates 2.0, Standard deviation 2.8900822321462307 %) 18%; (Thailand/16681/1984, Concentration 198.0 uM, Number of replicates 2.0, Standard deviation 2.1394185374850085 %) 33.2%.
In the case of `CCn1ccnc(N2CC[C@@H](CO)C2)c1=O`, the inhibition was found to be 8.04% (Thailand/16681/1984, Concentration 49.5 uM, Number of replicates 2.0, Standard deviation 0.40547257598729775 %); 15.5% (Thailand/16681/1984, Concentration 99.01 uM, Number of replicates 2.0, Standard deviation 0.38043701079703857 %); 28.5% (Thailand/16681/1984, Concentration 198.0 uM, Number of replicates 2.0, Standard deviation 0.16218916526483432 %).
In the case of `C[C@H](NC(=O)C1CCN(c2ccc(C=O)cc2)CC1)C12CC3CC(CC(C3)C1)C2`, the inhibition under setting [1] is 15%.
As to `CN(C(=O)C1CCN(c2ccc(C=O)cc2)CC1)[C@H]1CCN(Cc2ccccc2)C1`, the inhibition under setting [1] worked out at 13.8%.
As for `Cc1nnc([C@H](C)n2cc(C3CCNCC3)c(C)n2)o1`, the inhibition by setting is: (Thailand/16681/1984, Concentration 49.5 uM, Number of replicates 2.0, Standard deviation 23.401160981224884 %) 6.09%; (Thailand/16681/1984, Concentration 99.01 uM, Number of replicates 2.0, Standard deviation 17.471832455878243 %) 11.7%; (Thailand/16681/1984, Concentration 198.0 uM, Number of replicates 2.0, Standard deviation 4.4669335919131345 %) -3.53%.
With `Cc1cc(CO)c2cccc(CC(=O)Nc3ccc(C(=O)O)o3)c2n1`, the inhibition (Thailand/16681/1984, Concentration 49.95 uM, Number of replicates 2.0, Standard deviation 0.6719381020899052 %) worked out at 88.9% and the inhibition (Thailand/16681/1984, Concentration 99.9 uM, Number of replicates 2.0, Standard deviation 0.0646782165500299 %) was determined as 94%.
For the compound `Cc1cc(CO)c2cccc(Cc3cccc(C(=O)N[C@@H](C)C(N)=O)c3)c2n1`, the inhibition was determined as 6.57% (Thailand/16681/1984, Concentration 49.95 uM, Number of replicates 2.0, Standard deviation 0.7962665847500093 %) and 24.1% (Thailand/16681/1984, Concentration 99.9 uM, Number of replicates 2.0, Standard deviation 0.21200201975767785 %).
As to `Cc1cc(CO)c2cccc(Cc3cccc(C(=O)Nc4ccc(C(=O)O)o4)c3)c2n1`, the inhibition is, setting by setting: (Thailand/16681/1984, Concentration 49.95 uM, Number of replicates 2.0, Standard deviation 0.4498774840540114 %) 35.3%; (Thailand/16681/1984, Concentration 99.9 uM, Number of replicates 2.0, Standard deviation 0.6611646932609445 %) 80.5%.
In the case of `Cc1cc(CO)c2cccc(Nc3ccc(C(=O)O)o3)c2n1`, the inhibition runs as follows: (Thailand/16681/1984, Concentration 49.95 uM, Number of replicates 2.0, Standard deviation 2.0261345521834873 %) 10.8%; (Thailand/16681/1984, Concentration 99.9 uM, Number of replicates 2.0, Standard deviation 1.7612979174821286 %) 14%.
In the case of `Cc1cc(CO)c2cccc(CC(=O)NC[C@H](C)O)c2n1`, for the setting “Thailand/16681/1984, Concentration 99.9 uM, Number of replicates 2.0, Standard deviation 0.37872079112567497 %”, the inhibition is -9.3%.
Turning to `Cc1cc(CO)c2cccc(Cc3ccccc3C(=O)Nc3ccc(C(=O)O)o3)c2n1`, the inhibition reads like this: (Thailand/16681/1984, Concentration 49.95 uM, Number of replicates 2.0, Standard deviation 1.5990008562851066 %) 16.8%; (Thailand/16681/1984, Concentration 99.9 uM, Number of replicates 2.0, Standard deviation 2.1056511568076566 %) 34.4%.
For `O=Cc1ccc(N2CCC(C(=O)Nc3ccccc3Oc3ccccc3)CC2)cc1`, the inhibition under setting [1] was 14.2%.
`c1ccc2c([C@H]3CCN(Cc4ccon4)C3)c[nH]c2c1`: the inhibition runs as follows: (Thailand/16681/1984, Concentration 49.5 uM, Number of replicates 2.0, Standard deviation 1.9476178393933903 %) -2.85%; (Thailand/16681/1984, Concentration 99.01 uM, Number of replicates 2.0, Standard deviation 2.5164078728535832 %) -2.25%; (Thailand/16681/1984, Concentration 198.0 uM, Number of replicates 2.0, Standard deviation 2.4110409873352823 %) -1.68%.
Take `O=Cc1ccc(N2CCC(C(=O)N3CCN(CCOc4ccccc4)CC3)CC2)cc1`: the inhibition under setting [1] worked out at 11.7%.
Take `CC(C)Nc1nc2ccc(C(=O)NCc3cnn(C)c3)cc2[nH]1`: the inhibition (Thailand/16681/1984, Concentration 49.5 uM, Number of replicates 2.0, Standard deviation 2.4534347281334856 %) is -3.32%; the inhibition (Thailand/16681/1984, Concentration 99.01 uM, Number of replicates 2.0, Standard deviation 2.252490861313308 %) is -2.73%; the inhibition (Thailand/16681/1984, Concentration 198.0 uM, Number of replicates 2.0, Standard deviation 1.9859869815785558 %) is -2.52%.
For `N=C(N)NCCC[C@H](NC(=O)[C@H](Cc1ccc(CN)cc1)NC(=O)c1ccccc1)B(O)O`, the inhibition reads like this: (Thailand/16681/1984, Concentration 25.0 uM, Number of replicates 3.0, Standard deviation 0.03506963405710981 %) 99.2%; (Thailand/16681/1984, Concentration 49.5 uM, Number of replicates 2.0, Standard deviation 0.000841588271065532 %) 99.2%; (Thailand/16681/1984, Concentration 49.5 uM, Number of replicates 2.0, Standard deviation 0.023586050776272474 %) 99.1%; (Thailand/16681/1984, Concentration 49.5 uM, Number of replicates 2.0, Standard deviation 0.03248746518177329 %) 99.4%; (Thailand/16681/1984, Concentration 49.5 uM, Number of replicates 2.0, Standard deviation 0.05596562002585788 %) 99.3%; (Thailand/16681/1984, Concentration 49.5 uM, Number of replicates 2.0, Standard deviation 0.06712205941408557 %) 99.5%. Also, the inhibition by setting is: (Thailand/16681/1984, Concentration 49.5 uM, Number of replicates 2.0, Standard deviation 0.09040060678362256 %) 99.2%; (Thailand/16681/1984, Concentration 49.5 uM, Number of replicates 2.0, Standard deviation 0.09520737056259301 %) 99.3%; (Thailand/16681/1984, Concentration 49.95 uM, Number of replicates 2.0, Standard deviation 0.47465039008435067 %) 97.5%; (Thailand/16681/1984, Concentration 99.01 uM, Number of replicates 2.0, Standard deviation 0.0013325147625204256 %) 99.6%; (Thailand/16681/1984, Concentration 99.01 uM, Number of replicates 2.0, Standard deviation 0.024875407165917744 %) 99.7%; (Thailand/16681/1984, Concentration 99.01 uM, Number of replicates 2.0, Standard deviation 0.05930499912707304 %) 99.8%. In addition, the inhibition was 99.6% (Thailand/16681/1984, Concentration 99.01 uM, Number of replicates 2.0, Standard deviation 0.0639876825840274 %); 99.8% (Thailand/16681/1984, Concentration 99.01 uM, Number of replicates 2.0, Standard deviation 0.06968458780354793 %); 99.5% (Thailand/16681/1984, Concentration 99.01 uM, Number of replicates 2.0, Standard deviation 0.07464240588758142 %); 99.6% (Thailand/16681/1984, Concentration 99.01 uM, Number of replicates 2.0, Standard deviation 0.12292583554166162 %); 98.7% (Thailand/16681/1984, Concentration 99.9 uM, Number of replicates 2.0, Standard deviation 0.4080138623651106 %); 99.7% (Thailand/16681/1984, Concentration 198.0 uM, Number of replicates 2.0, Standard deviation 0.0010358009490037316 %). The inhibition reads like this: (Thailand/16681/1984, Concentration 198.0 uM, Number of replicates 2.0, Standard deviation 0.007655216388730705 %) 99.8%; (Thailand/16681/1984, Concentration 198.0 uM, Number of replicates 2.0, Standard deviation 0.011571838727151066 %) 99.8%; (Thailand/16681/1984, Concentration 198.0 uM, Number of replicates 2.0, Standard deviation 0.02492935513201169 %) 99.9%; (Thailand/16681/1984, Concentration 198.0 uM, Number of replicates 2.0, Standard deviation 0.05517797972088629 %) 99.9%; (Thailand/16681/1984, Concentration 198.0 uM, Number of replicates 2.0, Standard deviation 0.06791509451566656 %) 99.8%; (Thailand/16681/1984, Concentration 198.0 uM, Number of replicates 2.0, Standard deviation 0.07632018763310308 %) 99.6%.
For `NCc1ccc(C[C@H](NC(=O)c2ccccc2)C(=O)Nc2cccc(C(N)=O)c2)cc1`, the inhibition was -3.21% (Thailand/16681/1984, Concentration 49.5 uM, Number of replicates 2.0, Standard deviation 0.2094720287352659 %); -1.98% (Thailand/16681/1984, Concentration 99.01 uM, Number of replicates 2.0, Standard deviation 1.2712236353041253 %); -0.193% (Thailand/16681/1984, Concentration 198.0 uM, Number of replicates 2.0, Standard deviation 0.9103772804850719 %).
In the case of `N#Cc1ccc(C[C@H](NC(=O)c2ccccc2)C(=O)NCCCCNC(=N)N)cc1`, the inhibition (Thailand/16681/1984, Concentration 49.5 uM, Number of replicates 2.0, Standard deviation 0.6326801671633419 %) is -5.12%; the inhibition (Thailand/16681/1984, Concentration 99.01 uM, Number of replicates 2.0, Standard deviation 1.2914777248245206 %) is -4.14%; the inhibition (Thailand/16681/1984, Concentration 198.0 uM, Number of replicates 2.0, Standard deviation 0.45252363179091937 %) was -1.98%.
`O=Cc1ccc(N2CCC(C(=O)N3CCN(c4ccnc5cc(Cl)ccc45)CC3)CC2)cc1`: the inhibition under setting [1] was 1.86%.
`CC(C)CC(=O)N1CCC(NC(=O)C2CCN(c3ccc(C=O)cc3)CC2)CC1`: under setting [1], the inhibition was determined as 14.2%.
